Screens deposited in PubChem by several laboratories.
C8 TRAIL sens: caspase-8 TRAIL sensitization. inhibition (viability loss, TRAIL sensitization), % at 10 µM. NB7+C8 cells + TRAIL, ATPlite viability luminescence. actives 1% (n = 360,000). AID 624354;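 active means compounds causing at least 50% loss of cell viability in the single-dose screen, relative to plate controls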
TWEAK-Fn14 inh: TWEAK-Fn14 signaling inhibition; inhibition, % at 10 µM; TWEAK-stimulated Fn14 reporter cells, luciferase luminescence, 8 h; actives 2% (n = 360,000); in the data active means inhibition above about 50%
aSyn UTR inh: MLPCN primary screen, SNCA 5' untranslated region | alpha-synuclein 5'UTR reporter, inhibitor activity | actives 0.82% (n = 300,000) | inhibition, % (tested at 7.5 µM); in the data active means inhibition above about 60%;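 further: H4 neuroglioblastoma cells stably carrying SNCA 5'UTR luciferase fusion; 0% = DMSO wells and 100% = positive control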
TROY NFkB inh: TROY signaling inhibition; inhibition, % at 10 µM; AID 1347056; Q293 LMP1-TROYcd NF-kB luciferase reporter, 4 h; actives 0.98% (n = 360,000);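 active means compounds whose plate-normalised and pattern-corrected inhibition of the luciferase reporter signal at the single screening dose is 50% or more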
HSP90 refold inh: inhibitors of HSP90 luciferase refolding in rabbit reticulocyte lysate; AID 1789; inhibition, % at 5.6 µM; luciferase refolding luminescence, 3 h; actives 0.91% (n = 290,000);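 active means inhibition above the screen-wide mean plus 3 SD, computed separately per campaign, cut at about 16% in these data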;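 further: 0% = DMSO wells and 100% = 60 µM geldanamycin wells; inhibitors lower the luminescence because luciferase stays unfolded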
HIF-2a inh: HIF-2a inhibition. 786-0 RCC cells HIF-2a reporter, luciferase luminescence, overnight. inhibition, % at 18.8 µM. actives 0.72% (n = 360,000). AID 624352;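 active means inhibition of the luminescence signal of 40% or more relative to plate controls, in a single-dose primary screen at 18.75 µM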
HSP90 inh confirm: HSP90 inhibition, confirmation assay. actives 64% (n = 2,300). inhibition, % at 5.9 µM. shares compounds with HSP90 refold inh. AID 1846. rabbit reticulocyte lysate, luciferase refolding luminescence, 3 h; in the data active means inhibition above about 18%;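 further: 0% = vehicle wells and 100% = reference inhibitor wells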
luciferase ctr: firefly luciferase inhibition, HSP90 counter-screen. shares compounds with HSP90 refold inh. purified native firefly luciferase, luminescence. inhibition, % at 5.9 µM. actives 48% (n = 2,300);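 active means inhibition above the mean inhibition of all tested sample wells plus 3 SD, cut at about 10% in these data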;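 further: 0% = DMSO with luciferase and 100% = wells lacking luciferase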
Target sequence (P08659 whole entry, looked up): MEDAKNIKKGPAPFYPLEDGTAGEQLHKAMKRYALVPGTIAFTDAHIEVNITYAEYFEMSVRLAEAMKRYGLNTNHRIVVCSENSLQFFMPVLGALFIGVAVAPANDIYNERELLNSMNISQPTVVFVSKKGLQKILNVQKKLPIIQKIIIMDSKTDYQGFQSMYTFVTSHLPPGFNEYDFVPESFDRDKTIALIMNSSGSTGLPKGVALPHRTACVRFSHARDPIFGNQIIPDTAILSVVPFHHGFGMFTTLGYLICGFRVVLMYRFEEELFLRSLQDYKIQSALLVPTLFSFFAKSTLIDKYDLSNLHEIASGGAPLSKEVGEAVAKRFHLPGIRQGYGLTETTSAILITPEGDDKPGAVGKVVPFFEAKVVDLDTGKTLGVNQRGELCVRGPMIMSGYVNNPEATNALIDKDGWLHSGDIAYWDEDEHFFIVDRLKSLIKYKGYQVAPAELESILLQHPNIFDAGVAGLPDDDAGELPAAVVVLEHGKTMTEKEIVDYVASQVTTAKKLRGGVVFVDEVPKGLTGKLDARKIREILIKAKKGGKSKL
* hit, by the source's call; x = not tested or not shown; ! = not active in a repeat. Rows were chosen to be rich in hits. Some 3.9% of all compounds tested hit in one or more screens of this group.

SMILES	C8 TRAIL sens	TWEAK-Fn14 inh	aSyn UTR inh	TROY NFkB inh	HSP90 refold inh	HIF-2a inh	HSP90 inh confirm	luciferase ctr
CCCOc1ccc(C(=O)Nc2nc(C)c(Cc3ccc4c(c3)OCO4)s2)cc1	2	9	-68	-16	24*	-113	3	-12
O=c1c2c([nH]c3ccccc13)CCC2	-25	5	-17	-11	20*	13	-6	-7
CC(C)(C)c1cc(NC(=O)c2ccco2)no1	43	35	-27	2	19*	-114	31*	12*
CC(Oc1ccc(F)cc1Br)c1nc2ccccc2c(=O)[nH]1 (stereo not drawn)	-2	-2	-18	-31	-1	-118	x	x
COc1cc(Nc2ccn3nccc3n2)cc(OC)c1OC	6	5	x	-4	x	2	x	x
CC1CCCN(c2ccc3nc4ccccc4c(=O)n3n2)C1 (stereo not drawn)	78*	37	15	66*	36*	-64	60*	38*
Cc1ccc(NC(=S)c2nc3ccccc3[nH]2)cc1	77*	0	-5	6	19*	-174	23*	7
CN(C)c1ccc(CNCCC(Cc2ccccc2)c2ccco2)cc1 (stereo not drawn)	1	1	-5	8	19*	5	5	-2
CC(Sc1ccc(Cl)cc1)C(=O)Nc1ccc2c(c1)OCO2 (stereo not drawn)	9	-7	1	-22	3	-36	x	x
Cc1cc(C(=O)COC(=O)c2n[nH]c3ccccc23)c(C)n1CC1CCCO1 (stereo not drawn)	72*	82*	40	60*	52*	-6	55*	54*
O=C(NCCc1ccc(Cl)cc1)c1cccc(S(=O)(=O)N2CCCC2)c1	-6	14	x	-6	x	10	x	x
COCOCCn1cc(CN2CCS(=O)(=O)N(Cc3ccc(-c4cccc(CO)c4)cc3)C(CC(C)C)C2=O)nn1 (stereo not drawn)	-12	4	x	1	x	4	x	x
NS(=O)(=O)c1ccc(N/N=C2/CCCc3ccccc32)c([N+](=O)[O-])c1	-11	-41	7	2	0	-5	x	x
CCNc1ncnc2c1cnn2C1CCCCO1 (stereo not drawn)	-7	6	x	-18	x	-33	x	x
CC(=O)/C(N=Nc1ccc2c(c1)OCCO2)=C(\C)O	6	77*	-34	27	25*	-73	45*	56*
CCOc1ccccc1Nc1nc(-c2sc(NC(=O)c3cccc(Cl)c3)nc2C)cs1	2	64*	-47	2	73*	-90	33*	-5
Cc1ccc(Cl)cc1Nc1nc(-c2sc(NC(=O)c3ccccc3)nc2C)cs1	x	x	-94	x	57*	x	46*	-19
C=CCN1C(=O)/C(=C\C(C)=C\c2ccccc2)SC1=S	12	-10	-37	7	-5	-1	x	x
Cn1c2c(c(=O)n(C)c1=O)CN(Cc1ccccc1)CN2	-9	10	x	4	x	13	x	x
Cc1ccc(C(=O)NCc2ccc(N3CCN(C)CC3)cc2)cc1C	0	5	-42	2	22*	-31	0	-9
Cc1c(NC(=O)COC(=O)c2c3c(nc4ccccc24)CCCC3)c(=O)n(-c2ccccc2)n1C	-11	-11	15	17	2	12	x	x
CSc1nnc2n(CCc3ccccc3)c(=O)c3c4c(sc3n12)CCCC4	x	x	x	x	4	x	x	x
CC(C)(C)CC(=O)O/N=C(\N)c1ccccn1	36	61*	21	0	21*	22	35*	22*
COC1OC2COC(c3ccccc3)OC2C(O)C1NC(=O)c1ccccc1 (stereo not drawn)	-16	3	x	-2	x	9	x	x
Cc1cc(N2CCOCC2)n2ncc(-c3ccccc3)c2n1	69*	86*	54	75*	51*	-61	67*	62*
SMILES	C8 TRAIL sens	TWEAK-Fn14 inh	aSyn UTR inh	TROY NFkB inh	HSP90 refold inh	HIF-2a inh	HSP90 inh confirm	luciferase ctr
COc1ccc(-c2nc(=S)c3c(n2CCN2CCOCC2)CC(C)(C)OC3)cc1	-16	9	-4	32	0	7	x	x
Cc1cc(Br)cn2c(Cc3ccccc3)c(-c3ccc(C#N)cc3)nc12	4	12	x	4	x	-11	x	x
Cc1ccccc1CSCC(=O)NC1CCCC1	7	-10	-20	-3	-5	-54	x	x
COC(=O)c1cn[nH]c1NC(=S)Nc1ccc(Cl)c(Cl)c1	18	69*	-101	73*	37*	-176	44*	44*
CN(CCc1ccccc1)C(=O)c1ccc(NC(=O)Cc2ccc(NC(=O)C3CCCN(C(=O)C4CCC4)C3)cc2)cc1 (stereo not drawn)	6	32	x	1	x	-13	x	x
Cc1csc(NC(=O)c2ccc(N3CCCC3=O)cc2)n1	71*	90*	101*	70*	42*	33	77*	68*
COCCCN1C(=O)C(CC(=O)NC2CCCC2)CC(C(=O)N(C(C)C)C(C)C)=C1C (stereo not drawn)	-6	-7	x	-1	x	2	x	x
CCn1c(=S)[nH]c2c(=O)n(C)c(=O)n(C)c21	15	-8	x	3	x	8	x	x
O=C(CCCc1ccccc1)c1ccc2c(c1)OCCO2	87*	102*	86*	88*	77*	66*	97*	94*
COCCCN1C(=O)C(CC(=O)NC2CCCCC2)CC(C(=O)N(C)C)=C1C (stereo not drawn)	-15	14	x	-5	x	4	x	x
Cc1cccc(NC(=O)c2cc3ccccc3oc2=O)c1	28	53*	-25	24	20*	-238	33*	13*
COc1cccc(C2Nc3ccccc3NC3=C2C(=O)CC(C)(C)C3)c1 (stereo not drawn)	-17	-4	5	19	23*	14	-1	-4
O=C(CNC(=O)Cc1ccccc1)NCC(=O)N1CCCCC1	-12	14	-2	-8	6	16	x	x
CN(C)c1ccc(/C=C(\C#N)c2ccccn2)cc1	94*	94*	102*	74*	66*	31	84*	78*
COc1cccc(CNc2ccccn2)c1O	-3	-4	-100	-17	-1	-71	x	x
CCC(CC)C(=O)N(C)c1c(C)nc2c(OCc3cccc(OC)c3)cccn12	-6	-11	x	-1	x	6	x	x
CCN1C(=C(C#N)C#N)C=Cc2cc(C)ccc21	1	-22	-17	-33	-4	17	x	x
CN(C)CCCn1c(N)c(C#N)c2nc3ccccc3nc21	-21	55*	-3	18	47*	8	-7	-10
CCOc1cc(OCC)cc(C(=O)N2CCC[C@H]2C(=O)N2CCC[C@H]2C(=O)N(C)Cc2ccccc2)c1	10	-3	x	-14	x	-3	x	x
S=C(NCc1cccnc1)c1ccccc1	-21	10	3	-16	19*	12	0	-2
Cc1ccc(N2CCN(C(=O)C(=O)c3cccc([N+](=O)[O-])c3)CC2)cc1	-14	x	x	x	x	-1	x	x
